# Experiments:
# Details in all cases: concentration: 1 μM, replicates: in singlicate; n = 1
# IKK-alpha = tested on: T1, IKK-alpha
# T1 construct: gene CHUK
# IKK-beta = tested on: T2, IKK-beta
# T2 construct: gene IKBKB
# IKK-epsilon = tested on: T3, IKK-epsilon
# T3 construct: gene IKBKE
# INSRR = tested on: INSRR
# INSR = tested on: INSR
# IRAK1 = tested on: IRAK1
# IRAK3 = tested on: IRAK3
# IRAK4 = tested on: IRAK4
# ITK = tested on: ITK
# [1] = tested on: JAK1(JH1domain-catalytic)
# [2] = tested on: JAK1(JH2domain-pseudokinase)
# [3] = tested on: JAK2(JH1domain-catalytic)
# [4] = tested on: JAK3(JH1domain-catalytic)
# JNK1 = tested on: T4, JNK1
# T4 construct: gene MAPK8
# JNK2 = tested on: T5, JNK2
# T5 construct: gene MAPK9
# JNK3 = tested on: T6, JNK3
# T6 construct: gene MAPK10
# KIT-autoinhibited = tested on: KIT-autoinhibited
# KIT = tested on: KIT
# LATS1 = tested on: LATS1
# LATS2 = tested on: LATS2
# 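Note: KINOMEscan kinase panel screen.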
Compound,%Inh (IKK-alpha),%Inh (IKK-beta),%Inh (IKK-epsilon),%Inh (INSRR),%Inh (INSR),%Inh (IRAK1),%Inh (IRAK3),%Inh (IRAK4),%Inh (ITK),%Inh [1],%Inh [2],%Inh [3],%Inh [4],%Inh (JNK1),%Inh (JNK2),%Inh (JNK3),%Inh (KIT-autoinhibited),%Inh (KIT),%Inh (LATS1),%Inh (LATS2)
COCCOCCOc1cc2ncc3c4ccc(C#N)cc4[nH]c3c2cc1OC,30%,30%,60%,0%,0%,96%,75%,99.9%,39%,0%,68%,11%,84%,5%,0%,0%,61%,73%,2%,10%
CN1CCN(CCCNc2nccc(-c3c(-c4ccc(F)cc4)nn4cc(C(F)(F)F)ccc34)n2)CC1 [GW621581],35%,23%,0%,0%,0%,0%,0%,7%,0%,0%,0%,32%,0%,58%,91.7%,91.9%,0%,7%,0%,0%
FC(F)(F)c1ccc(/C=C/c2cncnc2Nc2ccc3[nH]c(Cc4ccccc4)nc3c2)cc1 [GW709199],0%,0%,0%,0%,0%,2%,3%,0%,6%,10%,2%,65%,0%,0%,0%,0%,0%,0%,19%,0%
Nc1ncc(-c2cccnc2)c2scc(-c3ccc4c(c3)CCN4C(=O)Cc3ccccc3)c12 [GSK683281],0%,11%,46%,0%,0%,10%,17%,5%,18%,19%,1%,14%,0%,22%,37%,9%,7%,98.5%,0%,19%
O=C(O)C(F)(F)F.O=C(O)C(F)(F)F.O=c1[nH]ccc2nc(N[C@@H]3CCCNC3)nc(Nc3ccc(S(=O)(=O)N4CCOCC4)cc3)c12 [GSK2177277],100%,98.1%,75%,99.2%,97.6%,99.6%,22%,83%,86%,99%,82%,98.7%,99.3%,99.4%,93.4%,98.6%,70%,99.8%,92.6%,96.9%
O=C(Nc1n[nH]c2cc(-c3ccoc3)ccc12)C1CC1 [SB-738481],0%,0%,0%,0%,0%,0%,0%,0%,0%,0%,29%,18%,0%,8%,0%,6%,8%,77%,0%,3%
Cl.c1ccc(-c2ccc3c(Nc4ccc5[nH]ccc5c4)ccnc3c2)nc1 [GW440138],17%,8%,19%,0%,0%,28%,0%,3%,0%,12%,0%,24%,0%,0%,7%,2%,1%,100%,0%,17%
COc1cc(Nc2nccc(N3CCC(NC(=O)c4cc5ccccc5s4)C3)n2)cc(OC)c1OC (centres unmarked) [GSK1379760],0%,0%,6%,4%,5%,18%,85%,4%,5%,8%,0%,76%,0%,17%,16%,23%,0%,36%,57%,5%
CN1CCN(Cc2cccc(-c3ccc4c(Nc5ccc(Oc6ccccc6)cc5)ccnc4c3)c2)CC1 [GW578342],5%,0%,12%,6%,0%,13%,0%,0%,9%,21%,0%,0%,0%,0%,0%,0%,11%,93.7%,10%,0%
c1ccc(-c2n[nH]cc2Nc2ccnc3ccccc23)nc1 [GW694077],92.1%,81%,0%,0%,0%,85%,90.9%,47%,14%,0%,33%,94.2%,88%,92.6%,60%,90%,0%,33%,0%,0%

# — paper PMC5540273 (PLoS ONE, 2017)
